# Activity calls are given as the source filed them.
# Columns and labels:
# [1] = tested on: PRMT1 (protein arginine N-methyltransferase 1); test: PRMT1 binders on small-molecule microarrays, primary screen, biochemical, small-molecule microarray, 635 nm fluorescence (AID 1088); conditions: small-molecule microarray binding, higher = more signal;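 further: binding of Prmt1 protein to compounds spotted on small-molecule microarray slides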
# [2] = yeast growth modulation, basal conditions, primary screen, YJM789 clinical isolate, OD600, 24 h (AID 1089);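 further: growth of clinical yeast isolate S. cerevisiae YJM 789 seeded 1000 cells per well; test concentration not given here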; conditions: S. cerevisiae YJM789 growth, higher = more signal, called active from +8 up or from −8 down
# [3] = fission yeast growth modulation, primary screen, strain 972, OD600, 24 h, no modulator (AID 1090);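 further: basal condition with compound alone and no growth modifier present; test concentration not given here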; conditions: S. pombe 972 growth, higher = more signal, called active from +8 up or from −8 down
# [4] = S. cerevisiae growth modulation with rapamycin, primary screen, strain BY4716, OD600, 96 h (AID 1091); conditions: higher = more signal, called active from +8 up or from −8 down; further: test concentration not given here
# [5] = biological target: Torsin-1A-interacting protein 2 (Homo sapiens) (UniProt Q8NFQ8); test: LULL1 binders on small-molecule microarray, primary screen, cell lysate, human LULL1 lysate, 635/667 nm fluorescence (AID 1092); conditions: hLULL1 lysate binding, 635 nm fluorescence, higher = more signal;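 further: probe is lysate of COS7 cells overexpressing human LULL1; score merges per-feature 667 nm fluorescence with signal-to-noise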
# [6] = E. coli growth modulation, two-sided OD650, primary screen, E. coli filamentation project, strain DRC41, 24 h (AID 1093); conditions: OD650, 24 h, higher = more signal, called active from +8 up or from −8 down;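 further: MC1000 strain lacking acrAB efflux and sulA so SOS filamentation is blocked; test concentration not given here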
# [7] = small-molecule microarray binders of probe aLefty2, primary screen, biochemical, biotinylated probe, 635/667 nm fluorescence (AID 1094); conditions: higher = more signal;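 further: score merges spot fluorescence near 667 nm with spot signal-to-noise ratio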
# [8] = tested on: Noggin (protein binding on small-molecule microarray); test: Noggin binders on small-molecule microarray, primary screen, biochemical, 635/667 nm fluorescence (AID 1095); conditions: 635 nm fluorescence, higher = more signal;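 further: score merges 667 nm feature fluorescence with signal to noise over triplicate slides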
# [9] = biological target: Neurogenic locus notch homolog protein 3 (Homo sapiens) (UniProt Q9UM47); test: NOTCH3 binders on small-molecule microarray, primary screen, biochemical, 635/667 nm fluorescence (AID 1096); conditions: NOTCH3 binding, 635 nm fluorescence, higher = more signal
# [10] = small-molecule microarray binders of probe aEGFR, primary screen, biochemical, biotinylated probe, 635/667 nm fluorescence (AID 1097); conditions: higher = more signal;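 further: probe is a biotinylated anti-EGFR antibody binding compounds printed on slides; score combines fluorescence near 667 nm and signal to noise of each spot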
# [11] = tested on: Plasmodium falciparum Sir2 (PF13_0152, Sir2A); test: pfSir2 binders on small-molecule microarrays, primary screen, biochemical, small-molecule microarray, 635 nm fluorescence (AID 1098); conditions: small-molecule microarray binding, fluorescence 635 nm; higher = more signal;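 further: score merges spot fluorescence intensity with its signal-to-noise ratio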
# [12] = small-molecule microarray binders of probe aDKK1, primary screen, biochemical, biotinylated probe, 635/667 nm fluorescence (AID 1099); conditions: higher = more signal;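 further: score merges 667nm spot fluorescence with signal to noise across triplicate slides; reference of the scale not given here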
# [13] = small-molecule microarray binders of probe aCHRDL2, primary screen, biochemical, biotinylated probe, 635/667 nm fluorescence (AID 1100); conditions: higher = more signal
# [14] = splicing luciferase reporter signal modulators, primary screen, spliceosome inhibition project, cell-based, HEK293, splice +/- reporter (AID 1101); conditions: luminescence, 24 h, higher = more signal, called active from +8 up or from −8 down;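 further: HEK293 cells carrying a splicing-competent luciferase reporter gene; test concentration not given here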
# [15] = biological target: Fibroblast growth factor 10 (Homo sapiens) (UniProt O15520); test: FGF10 binders on small-molecule microarrays, primary screen, biochemical, small-molecule microarray, 635 nm fluorescence (AID 1102); conditions: FGF10 binding, fluorescence 635 nm, higher = more signal
# [16] = tested on: glycogen synthase kinase-3 (GSK3A per assay name; protocol says GSK3B); test: GSK3 binders on small-molecule microarrays, primary screen, biochemical, small-molecule microarray, 635 nm fluorescence, GSK3A (AID 1103); conditions: small-molecule microarray binding, fluorescence 635 nm; higher = more signal; further: the record names both GSK3A and GSK3B
# [17] = biological target: Epidermal growth factor receptor (Homo sapiens) (UniProt P00533); test: EGFR binders on small-molecule microarrays, primary screen, biochemical, small-molecule microarray, 635 nm fluorescence (AID 1104); conditions: EGFR binding, higher = more signal;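 further: score merges 667 nm emission intensity with spot signal to noise over triplicate slides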
# [18] = biological target: Follistatin-related protein 3 (Homo sapiens) (UniProt O95633); test: FSTL3 binders on small-molecule microarrays, primary screen, biochemical, small-molecule microarray, 635 nm fluorescence (AID 1105); conditions: FSTL3 binding, higher = more signal;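 further: score merges emission near 667 nm and signal to noise per printed spot across three slides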
# [19] = biological target: Dickkopf-related protein 1 (Homo sapiens) (UniProt O94907); test: DKK1 binders on small-molecule microarrays, primary screen, biochemical, small-molecule microarray, 635 nm fluorescence scan (AID 1106); conditions: DKK1 binding, higher = more signal;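 further: score merges emission near 667 nm with signal to noise over three replicate slides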
# [20] = tested on: Inhibin beta A chain (activin A); test: INHBA (activin A) binders on microarrays, primary screen, biochemical, small-molecule microarray, 635 nm fluorescence scan (AID 1107); conditions: small-molecule microarray binding, higher = more signal;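 further: mouse activin A protein probed at 4.33 µg/mL on printed slides; score merges bound-protein fluorescence near 667 nm with spot signal-to-noise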
# Sequence of Fibroblast growth factor 10 (Homo sapiens) (O15520 whole entry, looked up): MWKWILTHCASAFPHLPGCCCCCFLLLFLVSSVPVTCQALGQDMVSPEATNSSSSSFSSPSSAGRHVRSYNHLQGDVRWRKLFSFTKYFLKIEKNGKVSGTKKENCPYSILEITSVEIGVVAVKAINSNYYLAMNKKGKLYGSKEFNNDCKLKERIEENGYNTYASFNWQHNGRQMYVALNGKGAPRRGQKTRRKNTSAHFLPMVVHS
# Sequence of Neurogenic locus notch homolog protein 3 (Homo sapiens) (Q9UM47 whole entry, looked up): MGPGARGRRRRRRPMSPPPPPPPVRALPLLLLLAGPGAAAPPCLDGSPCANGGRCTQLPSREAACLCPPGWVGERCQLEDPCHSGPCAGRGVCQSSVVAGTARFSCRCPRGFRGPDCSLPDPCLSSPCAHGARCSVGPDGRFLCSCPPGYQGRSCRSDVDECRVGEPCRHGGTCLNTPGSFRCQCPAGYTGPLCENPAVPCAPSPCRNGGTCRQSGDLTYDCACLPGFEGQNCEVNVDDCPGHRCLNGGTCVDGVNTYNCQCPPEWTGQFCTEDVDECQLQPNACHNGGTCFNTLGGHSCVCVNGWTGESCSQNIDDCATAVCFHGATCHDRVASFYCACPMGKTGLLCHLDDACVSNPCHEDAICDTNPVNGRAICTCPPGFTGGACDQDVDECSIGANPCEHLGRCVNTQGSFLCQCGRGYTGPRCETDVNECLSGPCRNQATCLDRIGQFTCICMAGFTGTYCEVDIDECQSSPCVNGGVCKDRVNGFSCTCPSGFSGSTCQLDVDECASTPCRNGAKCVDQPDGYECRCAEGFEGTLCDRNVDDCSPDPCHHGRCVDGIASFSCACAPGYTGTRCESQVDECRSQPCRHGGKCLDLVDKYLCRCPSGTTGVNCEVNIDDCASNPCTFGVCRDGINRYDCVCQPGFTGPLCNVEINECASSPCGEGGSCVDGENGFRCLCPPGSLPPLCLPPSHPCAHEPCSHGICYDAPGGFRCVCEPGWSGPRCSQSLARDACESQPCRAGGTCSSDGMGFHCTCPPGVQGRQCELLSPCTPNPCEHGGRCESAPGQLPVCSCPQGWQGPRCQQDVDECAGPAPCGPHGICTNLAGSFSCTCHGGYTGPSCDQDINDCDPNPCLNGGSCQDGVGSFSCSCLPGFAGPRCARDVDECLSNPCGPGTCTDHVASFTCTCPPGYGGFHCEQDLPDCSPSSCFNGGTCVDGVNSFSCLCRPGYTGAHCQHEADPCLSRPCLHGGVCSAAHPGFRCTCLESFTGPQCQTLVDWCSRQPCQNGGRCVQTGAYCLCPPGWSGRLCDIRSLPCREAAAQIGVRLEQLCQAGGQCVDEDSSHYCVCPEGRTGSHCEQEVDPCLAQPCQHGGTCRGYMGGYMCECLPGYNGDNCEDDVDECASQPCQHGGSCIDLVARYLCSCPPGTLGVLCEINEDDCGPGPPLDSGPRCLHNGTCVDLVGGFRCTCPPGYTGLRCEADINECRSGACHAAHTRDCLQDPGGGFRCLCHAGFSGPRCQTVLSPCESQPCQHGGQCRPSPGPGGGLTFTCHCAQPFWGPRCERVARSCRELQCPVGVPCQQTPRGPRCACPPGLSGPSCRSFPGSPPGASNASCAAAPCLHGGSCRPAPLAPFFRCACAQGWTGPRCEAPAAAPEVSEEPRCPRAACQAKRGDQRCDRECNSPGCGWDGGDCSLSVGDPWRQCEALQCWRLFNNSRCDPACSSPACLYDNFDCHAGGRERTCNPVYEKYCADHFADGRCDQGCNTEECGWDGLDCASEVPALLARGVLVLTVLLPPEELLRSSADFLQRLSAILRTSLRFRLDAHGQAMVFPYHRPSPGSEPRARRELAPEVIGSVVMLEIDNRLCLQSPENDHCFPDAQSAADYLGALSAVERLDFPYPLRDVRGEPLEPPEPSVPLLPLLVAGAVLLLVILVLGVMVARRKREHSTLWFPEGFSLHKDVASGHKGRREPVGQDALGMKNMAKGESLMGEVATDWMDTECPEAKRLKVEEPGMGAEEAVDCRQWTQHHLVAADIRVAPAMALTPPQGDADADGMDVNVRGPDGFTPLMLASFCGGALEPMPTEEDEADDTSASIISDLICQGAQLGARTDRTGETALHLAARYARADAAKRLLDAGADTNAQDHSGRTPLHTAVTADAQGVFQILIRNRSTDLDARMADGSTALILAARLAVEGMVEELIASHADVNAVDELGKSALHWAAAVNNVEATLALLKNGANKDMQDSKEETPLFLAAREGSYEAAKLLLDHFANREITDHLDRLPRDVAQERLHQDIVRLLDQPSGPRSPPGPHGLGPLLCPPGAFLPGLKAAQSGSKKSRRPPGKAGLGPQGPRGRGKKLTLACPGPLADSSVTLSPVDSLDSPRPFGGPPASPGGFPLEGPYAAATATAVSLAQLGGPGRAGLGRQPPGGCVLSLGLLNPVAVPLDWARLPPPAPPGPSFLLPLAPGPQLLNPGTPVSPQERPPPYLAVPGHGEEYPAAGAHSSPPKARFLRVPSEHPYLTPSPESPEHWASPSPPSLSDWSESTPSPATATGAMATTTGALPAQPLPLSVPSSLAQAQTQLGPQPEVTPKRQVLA
# Sequence of Epidermal growth factor receptor (Homo sapiens) (P00533 whole entry, looked up): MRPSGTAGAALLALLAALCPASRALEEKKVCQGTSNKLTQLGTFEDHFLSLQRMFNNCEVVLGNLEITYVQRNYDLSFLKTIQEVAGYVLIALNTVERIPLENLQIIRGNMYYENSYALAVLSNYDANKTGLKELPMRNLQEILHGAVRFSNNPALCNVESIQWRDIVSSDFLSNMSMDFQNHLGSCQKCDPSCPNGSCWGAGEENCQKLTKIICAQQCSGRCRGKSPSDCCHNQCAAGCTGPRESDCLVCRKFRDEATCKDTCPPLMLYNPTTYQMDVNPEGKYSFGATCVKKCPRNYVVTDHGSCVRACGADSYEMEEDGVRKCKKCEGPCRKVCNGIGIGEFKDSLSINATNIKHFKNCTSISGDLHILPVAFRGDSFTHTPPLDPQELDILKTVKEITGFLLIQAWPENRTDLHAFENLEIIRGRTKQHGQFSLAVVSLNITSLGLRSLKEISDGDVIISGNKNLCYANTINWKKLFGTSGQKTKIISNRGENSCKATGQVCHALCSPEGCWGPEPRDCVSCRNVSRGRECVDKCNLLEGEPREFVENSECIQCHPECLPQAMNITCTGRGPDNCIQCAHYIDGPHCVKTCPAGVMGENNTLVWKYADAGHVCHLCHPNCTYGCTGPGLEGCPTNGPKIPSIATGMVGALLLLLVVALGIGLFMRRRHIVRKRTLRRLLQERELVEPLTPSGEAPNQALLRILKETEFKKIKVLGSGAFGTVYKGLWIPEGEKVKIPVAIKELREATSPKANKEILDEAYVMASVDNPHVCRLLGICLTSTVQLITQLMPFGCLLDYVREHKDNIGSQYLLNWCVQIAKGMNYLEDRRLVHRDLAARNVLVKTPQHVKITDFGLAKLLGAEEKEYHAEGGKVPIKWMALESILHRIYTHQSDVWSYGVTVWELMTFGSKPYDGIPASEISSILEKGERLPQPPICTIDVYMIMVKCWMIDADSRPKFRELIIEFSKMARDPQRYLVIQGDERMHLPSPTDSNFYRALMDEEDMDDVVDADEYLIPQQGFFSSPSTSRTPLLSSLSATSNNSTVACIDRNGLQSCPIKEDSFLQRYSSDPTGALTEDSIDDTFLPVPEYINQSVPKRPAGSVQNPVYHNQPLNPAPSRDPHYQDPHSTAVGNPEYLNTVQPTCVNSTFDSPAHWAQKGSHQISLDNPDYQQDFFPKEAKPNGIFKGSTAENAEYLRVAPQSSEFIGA
# Sequence of Dickkopf-related protein 1 (Homo sapiens) (O94907 whole entry, looked up): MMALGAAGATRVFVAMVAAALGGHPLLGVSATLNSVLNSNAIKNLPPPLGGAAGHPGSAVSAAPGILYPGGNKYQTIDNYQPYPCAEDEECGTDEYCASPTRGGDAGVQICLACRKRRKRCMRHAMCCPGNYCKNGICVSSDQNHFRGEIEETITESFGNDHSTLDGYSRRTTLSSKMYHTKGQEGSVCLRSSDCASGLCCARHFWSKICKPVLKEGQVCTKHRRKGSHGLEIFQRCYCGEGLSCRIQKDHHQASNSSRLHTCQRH
# Sequence of Follistatin-related protein 3 (Homo sapiens) (O95633 whole entry, looked up): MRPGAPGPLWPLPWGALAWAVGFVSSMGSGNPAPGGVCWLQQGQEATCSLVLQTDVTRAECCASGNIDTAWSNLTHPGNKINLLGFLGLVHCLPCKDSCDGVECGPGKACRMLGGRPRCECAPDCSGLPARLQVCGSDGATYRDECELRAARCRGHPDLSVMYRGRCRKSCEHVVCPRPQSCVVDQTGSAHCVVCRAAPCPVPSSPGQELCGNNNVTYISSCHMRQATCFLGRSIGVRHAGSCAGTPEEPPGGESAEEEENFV
# Sequence of Torsin-1A-interacting protein 2 (Homo sapiens) (Q8NFQ8 whole entry, looked up): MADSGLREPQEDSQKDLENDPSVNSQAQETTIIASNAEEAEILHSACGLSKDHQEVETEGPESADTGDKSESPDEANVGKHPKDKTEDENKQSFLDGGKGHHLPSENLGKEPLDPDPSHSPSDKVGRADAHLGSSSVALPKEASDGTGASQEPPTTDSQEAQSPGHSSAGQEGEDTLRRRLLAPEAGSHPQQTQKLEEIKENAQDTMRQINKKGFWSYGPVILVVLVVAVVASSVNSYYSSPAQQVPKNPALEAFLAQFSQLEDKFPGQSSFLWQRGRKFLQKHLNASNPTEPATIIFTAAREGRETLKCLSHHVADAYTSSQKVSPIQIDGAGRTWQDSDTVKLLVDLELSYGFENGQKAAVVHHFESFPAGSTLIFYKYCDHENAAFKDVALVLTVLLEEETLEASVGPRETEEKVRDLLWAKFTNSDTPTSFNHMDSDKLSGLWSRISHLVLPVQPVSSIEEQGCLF
SMILES,composite z-score [1],z-score [2],z-score [3],z-score [4],composite z-score [5],z-score [6],composite z-score [7],composite z-score [8],composite z-score [9],composite z-score [10],composite z-score [11],composite z-score [12],composite z-score [13],z-score [14],composite z-score [15],composite z-score [16],composite z-score [17],composite z-score [18],composite z-score [19],composite z-score [20]
O=C(NCc1ccccc1)[C@@]1(Cc2ccccc2)COC(c2ccc(OCCCO)cc2)=N1,1.41,1.51 (inactive),-1.24 (inactive),36.4 (active),3.11,0.624 (inactive),0.188,-0.629,-0.0046,-0.054,0.838,0.599,1.06,-0.13 (inactive),0.117,0.0562,-0.705,-0.641,-0.715,0.578
[N-]=[N+]=NCc1ccccc1[C@H]1OC(c2ccc(OCCCO)cc2)=N[C@@]1(Cc1ccccc1N=[N+]=[N-])C(=O)NCc1ccccc1,1.4,0.0182 (inactive),1.98 (inactive),11.8 (active),2.69,0.0275 (inactive),0.232,0.159,0.867,0.223,1.01,1.09,1.1,0.672 (inactive),1.03,1.04,-0.296,0.62,-0.193,1.13
COC(=O)C[C@H]1O[C@]2(C(=O)N(C)c3ccccc32)[C@@H](C)[C@@H]1[Si](C)(C)c1ccc(OC)cc1,0.53,-3.04 (inactive),-16.7 (active),-1.54 (inactive),0.49,1.67 (inactive),-0.0667,1.07,0.622,0.0104,0.377,-0.198,-0.514,-1.78 (inactive),1.29,0.637,0.309,0.558,0.344,-0.27
O=C1C2C=CC(C(O)C#Cc3ccccc3)N(Nc3ccccc3)C2C(=O)N1c1ccccc1 (stereo not given),0.398,0.132 (inactive),-0.0141 (inactive),0.104 (inactive),2.95,-0.389 (inactive),0.217,-0.418,0.314,-0.108,1.66,-0.0212,0.498,0.287 (inactive),-0.102,-0.208,-0.512,-0.445,-0.572,0.687
C[N+](C)(C)CCCCNC(=O)[C@@H]1C[C@@H]2C(=O)N3CCC[C@H]3C(=O)N2[C@@H]1c1cccc(OCCO)c1,0.869,-1.09 (inactive),-1.74 (inactive),-2.42 (inactive),0.381,1.54 (inactive),-0.123,1.64,0.751,0.0051,0.577,-0.222,-0.0397,0.0434 (inactive),0.455,0.249,0.495,1.45,1.44,0.0648
CC1=C([C@H](O)CCc2ccccc2)[C@H](CO)[C@@H]2C(=O)N(Cc3ccccc3)C(=O)[C@@H]2C1,-0.262,-0.466 (inactive),-1.41 (inactive),-0.873 (inactive),-0.2,1.72 (inactive),0.0769,0.932,0.497,-0.085,0.0539,-0.264,-0.551,-0.46 (inactive),0.27,-0.453,-0.176,0.785,0.28,0.317
CCCNC(=O)[C@@]1(Sc2ccc(C)cc2)CC(=O)N(Cc2ccccc2Cl)[C@@H]1c1ccc(CO)cc1,1.33,-1.08 (inactive),-3.1 (inactive),-2.53 (inactive),1.64,0.298 (inactive),0.0493,1.06,1.11,-0.0082,0.237,0.866,0.956,-2.31 (inactive),0.719,1.28,0.566,1.06,1.22,1.42
O=C(NCC(O)CO)[C@]1(Cc2ccccc2)N=C(c2ccc(OCCCO)cc2)O[C@@H]1c1ccccc1 (stereo not given in full),1.26,-1 (inactive),-1.56 (inactive),-1.81 (inactive),3.43,0.897 (inactive),0.595,-0.574,-0.0954,0.107,1.51,1,0.955,-1.47 (inactive),-0.23,-0.0255,-1.25,-0.376,-0.197,0.148
C#C[C@H](O[Si](C#Cc1ccccc1)(C(C)C)C(C)C)c1ccccc1,0.0132,-22.2 (active),-20.1 (active),-2.8 (inactive),0.504,-0.227 (inactive),-0.279,-0.251,-0.406,-0.25,2.08,-0.156,0.104,-0.647 (inactive),0.0189,-0.75,-0.765,-0.643,-0.854,0.0677
COCC(=C=CC[C@H](O)c1ccc(OCCO)cc1)C[C@H](O)c1ccccn1,0.546,0.725 (inactive),-1.05 (inactive),-0.352 (inactive),1.38,1.06 (inactive),-0.0216,0.0559,-0.457,-0.235,0.338,-0.169,-0.201,0.0572 (inactive),-0.198,0.208,-0.829,-0.293,-0.326,0.403
CO[C@]12C=C(Br)[C@@H](C[C@@H]1c1ccccc1)[C@@]1(CO1)C2=O,-0.167,-0.0474 (inactive),-4.38 (inactive),-0.208 (inactive),-0.132,2.43 (inactive),-0.2,0.706,0.243,-0.14,0.165,-0.301,-0.708,-0.0249 (inactive),0.342,0.497,0.496,0.615,0.791,0.737

# Source: PubChem BioAssay
